# According to PubChem BioAssay:
# Unmarked numbers belong to inactive results. Active and inactive are the calls of the source. Cut-off read from the data, not from the text of the source: active = inhibition above about 28%; inactive = the rest.
# Experiment: StAR promoter reporter inhibitors, counter-screen for LRH-1 inverse agonist project, cell-based, luminescence, high throughput (AID 651611)
# Conditions: StAR promoter luciferase reporter counterscreen, at 3.6 µM, active compounds read high
row,Compound,inhibition
1,Nc1nc2ccccc2cc1C(=O)NCc1ccc(-c2ccccc2)cc1,24.6%
2,C/C(=N/N1CCN(Cc2cccc3ccccc23)CC1)c1cccnc1,-12%
3,Cc1ccc(SCc2ccc(C(=O)NCc3ccncc3)cc2)cc1,-0.78%
4,CCN(CC)S(=O)(=O)c1ccc(N2CCOCC2)c(NC(=O)c2[nH]c(C)c(C(C)=O)c2C)c1,61.6% (active)
5,CCOc1ccc(NC(=O)COC(=O)C2CCC(=O)N2)c([N+](=O)[O-])c1 (stereo unspecified),4.31%
6,Cc1ccc(NC(=O)CCl)c(C)c1,35% (active)
7,O=C(CSc1n[nH]c(-c2ccccn2)n1)Nc1ccc(Cl)cc1,36.3% (active)
8,O=[N+]([O-])c1ccc(S(=O)Cc2ccccc2)c([N+](=O)[O-])c1 (stereo unspecified),8.41%
9,COc1ccc(C2=CC(=O)OC3(CCCC3)O2)cc1,15%
10,OCC1OC(n2cnc3c(/C=C(\O)c4ccccc4)ncnc32)C(O)C1O (stereo unspecified),-32.8%
11,CCCc1cc(NCC2CCCO2)n2c(nc3ccccc32)c1C#N (stereo unspecified),-0.55%
12,C#Cc1cc(N2CCN(C(=O)c3ccoc3)CC2)n2nc(-c3cccc(Cl)c3)cc2n1,49% (active)
13,CCC(=O)N1CCN(c2ccc(NC(=O)c3ccc([N+](=O)[O-])o3)cc2)CC1,17.6%
14,COc1ccc(CCNC(=O)c2ccc(CSc3ccc(Cl)cc3)o2)cc1OC,-6.83%
15,CC(=O)Nc1sc2c(c1-c1nc3ccccc3s1)CN(C(C)C)CC2,36.6% (active)
16,COc1ccccc1NC(=O)CN1CCN(CC(=O)Nc2ccc(S(N)(=O)=O)cc2)CC1,19.1%
